Hits are enriched below; roughly 22% of the tested compounds scored in any of these assays.
Shiga inhibitor: Shiga toxin inhibition | 290,000 compounds, 9.2% hits | inhibition, % at 38.7 µM | Vero cells, Shiga toxin protein synthesis inhibition reporter; in the data active means inhibition mostly above about 28%, no sharp cut-off; inactive means mostly below about 43%
LmPK inhibitor: inhibitors of Leishmania mexicana pyruvate kinase | purified LmPK, Kinase-Glo ATP luminescence, 1 h | Potency, µM (top dose mostly 57.5 µM), actives largely listed as inhibitors | 290,000 compounds, 0.37% hits | AID 1721
Target sequence (Q27686 whole entry, looked up): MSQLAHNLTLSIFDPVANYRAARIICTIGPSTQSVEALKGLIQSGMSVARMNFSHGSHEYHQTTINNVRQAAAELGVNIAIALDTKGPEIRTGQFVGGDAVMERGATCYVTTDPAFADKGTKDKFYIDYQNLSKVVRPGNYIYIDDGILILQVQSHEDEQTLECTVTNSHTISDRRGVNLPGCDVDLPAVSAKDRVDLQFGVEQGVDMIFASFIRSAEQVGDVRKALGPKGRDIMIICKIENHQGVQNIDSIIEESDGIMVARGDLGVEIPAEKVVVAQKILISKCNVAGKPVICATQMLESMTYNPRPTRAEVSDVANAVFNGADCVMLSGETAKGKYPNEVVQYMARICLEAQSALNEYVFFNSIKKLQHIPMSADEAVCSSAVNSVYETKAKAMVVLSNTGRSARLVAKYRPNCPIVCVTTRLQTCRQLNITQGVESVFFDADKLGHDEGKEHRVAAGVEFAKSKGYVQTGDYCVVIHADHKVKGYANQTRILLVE
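ATP generated from ADP (0.1 mM) and PEP (0.5 mM) by 0.1 nM LmPK over 1 h at room temperature (pH 7.2 imidazole buffer) was detected by coupled luciferase luminescence. Values were normalized to uninhibited and no-enzyme wells.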
Cycloheximide cs: counter-screen for Shiga toxin inhibitors: cycloheximide protein synthesis inhibition; cell reporter, cycloheximide protein synthesis inhibition counterscreen; max response, %; 300,000 compounds, 12% hits; in the data active means max response mostly above about 13%, no sharp cut-off; inactive means mostly below about 14%; further: read at 38.3 µM for the half of the compounds with a filed dose
Pf growth 96h: P. falciparum growth inhibition at 96 hour, primary screen for plastid delayed-death inhibitors; P. falciparum luciferase reporter growth, 96 h; Potency, µM (series often up to 28.7 µM), usual class: inhibitors; 320,000 compounds, 6.9% hits
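Delayed-death screen, second-generation endpoint: infected erythrocytes, 2% hematocrit, 0.05% parasitemia final; 96 hours at 37 C, 5% CO2; luciferase detection reagent; luminescence decrease equals reduced growth.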
Pf growth 48h: P. falciparum growth inhibition at 48 hours (one generation); Potency, µM (highest dose often 28.7 µM), usual class: inhibitors; P. falciparum luciferase growth in erythrocytes, 48 h; 310,000 compounds, 5.9% hits
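A one-generation exposure of luciferase-tagged malaria parasites in RPMI 1640/Albumax erythrocyte culture, 37 C and 5% CO2. Inhibition is inferred from decreased luminescence after adding detection reagent.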
Hits are given with their value; . = inactive; ? = inconclusive; / = no result given; [ ] = another dose, or the depositor's remark. Unless noted, the call rests on the fitted dose curve; in most records, active means well fitted inhibition curve with a large enough effect; inconclusive means small, poorly fitted or top-dose-only effect, or another doubt; inactive means no such curve, though single readings can be large or run the other way.

SMILES	Shiga inhibitor	LmPK inhibitor	Cycloheximide cs	Pf growth 96h	Pf growth 48h
CCOC(=O)Cc1csc(NC(=O)c2ccc(C)c(S(=O)(=O)N3CCOCC3)c2)n1	/	/	/	?	.
CCc1ccc(C(=O)Nc2cc(C)ccc2F)s1	104.8	.	70.2	.	.[1.15 µM]
COc1cccc(NC(=S)Nc2ccc(Br)cc2Cl)c1	.	.	19.6	.	.
CCCCCCCCCCC[N+](C)(C)CC/C=C1/c2ccccc2Sc2ccc(Cl)cc21	.	.	.	?	/
COc1cccc(NC(=S)Nc2ccc(O)cc2)c1	79.1	.	32.1	.	.
O=C(O)c1ccc2[nH]cc(CCCCN3CC=C(c4ccccc4)CC3)c2c1	/	/	/	.	.
COC(=O)C1=C(c2ccc(F)cc2F)C[C@@H]2CC[C@H]1N2C(=O)NCCOc1ccc(OC)cc1	/	/	/	.	10.4µM
CCC(=O)Nc1ccc(C(=O)OCC(=O)c2cccs2)cc1	55.5	.	31.1	.	.
Cc1ccsc1C(=O)N1CCCC(C(=O)c2cc(F)ccc2F)C1 (centres undefined)	.	.	.	?	?
Cn1c(=O)oc2cc(S(=O)(=O)NCc3ccc(F)cc3)ccc21	.	.	.	?	.
O=C(CCCC(=O)N/N=C\c1ccccn1)N/N=C\c1ccccn1	.	.	.	?	.
COC(=O)C1=C(c2ccc(F)cc2F)C[C@@H]2CC[C@H]1N2C(=O)NCCOc1ccccc1Cl	/	/	/	10.4µM	?
Cc1cc(O)c(C)c2sc(N)nc12	.	/	.	/	/
CC(=O)Nc1cccc(C(=O)OCCCOc2ccc(F)cc2)c1	57.8	.	32.1	.	.
[O-]/[N+](=C/c1ccc(F)cc1)c1ccccc1	.	.	.	.	?
Fc1cc(F)c(NC(=S)N2CCOCC2)c(F)c1	.	.	.	.	.
O=C(Nc1ccc(Oc2ccc(NC(=O)Nc3ccc([N+](=O)[O-])cc3)cc2)cc1)Nc1ccc([N+](=O)[O-])cc1	.	.	.	?	?
O=C(Cn1c(=O)oc2cc(S(=O)(=O)N3CCCC3)ccc21)NC1CCCCC1	.	.	.	?	.
COc1cccc2oc3ccc(C#Cc4ccccn4)cc3c(=O)c12	47	.	66	.	.
CCc1ccc(C(=O)Nc2nc(C)cs2)s1	35.6	.	40.8	.	.
Cc1ccc(NC(=O)c2sc(C)nc2C)c(C)c1	36	.	17	.	.
O=C(NCC1CCCO1)c1cccc(S(=O)(=O)N2CCCCC2)c1 (centres undefined)	/	/	/	.	.
Cc1ccc(NC(=S)N(C)C)cc1C	.	.	.	.	.
CCOc1ccc2nc(SCCNS(=O)(=O)c3ccccc3)sc2c1	.	.	.	.	.
Cc1ccc(C(=O)Nc2nc(=O)n(C(=O)c3ccccc3Cl)s2)cc1	48.6	.	30.8	.	/
SMILES	Shiga inhibitor	LmPK inhibitor	Cycloheximide cs	Pf growth 96h	Pf growth 48h
O=C(Nc1ccc(Cl)c(Cl)c1)Nc1ccc([N+](=O)[O-])cn1	.	.	.	?	9.28µM
CN(C)C(=O)C[n+]1cccc(/C=N/O)c1	.	.	.	.	.
O=[N+]([O-])c1ccc(NNC(=S)Nc2ccc(F)cc2)cc1	85.6	.	27.5	?	?
CCCc1ccc2oc(C(=O)N3CCC(O)CC3)c(C)c2c1	70.0	.	44.3	.	.
O=c1sc2ccccc2c(=O)n1Cc1ccccc1F	.	.	.	?	?
OCCN1CCN(Cc2cccc(Oc3ccc(Cl)cc3)c2)CC1	.	.	.	.	?
CC1C(=O)N(S(=O)(=O)c2ccc([N+](=O)[O-])cc2)[C@H]1c1ccc2ccccc2c1 (some centres undefined)	.	/	.	/	/
Cc1cccc(NC(=O)CNC(=O)CSc2nnc(C(F)(F)F)n2C)c1C	/	/	/	.	.
c1ccc(-c2noc(CCC3CCCC3)n2)cc1	.	.	19.6	?	.
COc1cc(/C=N/NC(=O)NC23CC4CC(CC(C4)C2)C3)ccc1OCC(N)=O	.	.	.	5.9µM	9.3µM
C/C(=N/NC(=O)c1ccc(Cl)cc1Cl)c1cccnc1	.	.	29	.	.
O=C1C=C(c2cccs2)CC(c2cccs2)C1n1cnc([N+](=O)[O-])c1 (centres undefined)	.	.	.	/	?
O=C(N/N=C/c1ccccc1F)NC12CC3CC(CC(C3)C1)C2	54	.	33	?	.
S=C(NCc1ccco1)Nc1ccc(Cl)cn1	.	.	.	.	.
COc1ccc(-n2nc3c(c2NC(=O)c2ccc(S(=O)(=O)N4CCOCC4)cc2)CS(=O)(=O)C3)cc1	.	.[11.5 µM]	.	.	.
CCCNC(=O)CC(NS(=O)(=O)c1ccc(OC)cc1)c1ccco1 (centres undefined)	.	.	.	.	.
Oc1ccc2[nH]cc(CCCCN3CC=C(c4ccccc4)CC3)c2c1	/	/	/	4.26µM	4.26µM
CC(=O)Nc1cccc(C(=O)OCc2ccccc2)c1	74.2	.	27.0	.	.
COc1ccnc(Oc2ccc(F)cc2)c1C#N	.	.	.	.	.
CCCCNC(=O)Cn1c(=O)oc2cc(S(=O)(=O)N3CC(C)CC(C)C3)ccc21 (centres undefined)	.	.	.	6.6µM	/
CCC(C(=O)O)C1CCC(C)C(C(C)C(O)C(C)C(=O)C(CC)C2OC3(C=CC(O)[C@@]4(CC[C@](C)(C5CC[C@@](O)(CC)C(C)O5)O4)O3)C(C)CC2C)O1 (some centres undefined)	/	/	/	0.213µM	0.426µM
N#CCc1ccc(NC(=O)CSc2nnc(C3CC3)n2C2CC2)cc1	/	/	/	?	.
CC1CCCN(C(=O)Cn2c(=O)oc3cc(S(=O)(=O)N4CCCCC4)ccc32)C1 (centres undefined)	.	.	.	?	1.3µM
Cc1cccnc1NC(=S)Nc1ccc(Br)cc1Cl	126.2	.	78.8	?	.
COc1cccc(NC(=S)NCc2cccs2)c1	42.8	.	.	.	.
SMILES	Shiga inhibitor	LmPK inhibitor	Cycloheximide cs	Pf growth 96h	Pf growth 48h
CCOC(=O)C1=C(C)N(CCCCCC(=O)O)C(=O)NC1c1ccccc1OC(=O)c1cccs1 (centres undefined)	.	.	.	?	.
Cc1c(OCc2ccc(C(=O)O)o2)ccc2c3c(c(=O)oc12)CCC3	84	.	.	?	.
COc1ccccc1N1CCN(CCCNC(=O)C2CCCN(c3ncnc4c3nc3n4CCCCC3)C2)CC1 (centres undefined)	.	.	.	?	?
O=c1c2c3c(sc2nc(NCCO)n1CCc1ccccc1)CCCCC3	.	.	.	?	?
CNC(C)C#Cc1ccc2sc3cccc(OC)c3c(=O)c2c1 (centres undefined)	19	.	12	?	?
CCN(C(=O)Cn1c(=O)oc2cc(S(=O)(=O)N3CCCC3)ccc21)c1ccc(OC)cc1	.	.	.	.	?
COc1ccccc1C(=O)NCCC(=O)NNC(=O)Cn1ccc(C(F)(F)F)n1	/	/	/	.	.
Cc1cc(C)cc(OCC(=O)OCCN2C(=O)c3ccccc3C2=O)c1	.	.	.	.	/
CCOC(=O)Cc1nnc(NC(=O)c2ccccc2OC)s1	.	.	.	.	.
O=C(Cn1cc(C(=O)c2ccco2)c2ccccc21)NCc1ccco1	.	.	.	.	.
O=C(NCCC(=O)N(Cc1ccco1)Cc1cccs1)c1ccc([N+](=O)[O-])cc1	/	/	/	?	.
COC(=O)C[C@](O)(CCCC(C)(C)O)C(=O)O[C@@H]1C(OC)=C[C@]23CCCN2CCc2cc4c(cc2[C@H]13)OCO4	/	/	/	0.0067µM	0.0095µM

Screening data (PubChem BioAssay)
